Bioassay records: PubChem, several laboratories
Hits are enriched below; roughly 1.3% of the tested compounds scored in any of these assays.
SARS 3CLpro inh – SARS-CoV 3CLpro protease inhibition; hit rate 0.14% among 290,000; recombinant SARS-CoV 3CLpro, quenched FRET peptide cleavage; inhibition, % at 6 µM; in the data active = inhibition above about 12%
MazEF act – activators of E. coli MazEF toxin-antitoxin RNase; P0AE70; FAM/BHQ RNA-DNA oligo cleavage fluorescence, 5 h; activation, % at 20 µM; hit rate 0.32% among 350,000; in the data active = activation above about 50%
Target sequence (P0AE70 whole entry, looked up): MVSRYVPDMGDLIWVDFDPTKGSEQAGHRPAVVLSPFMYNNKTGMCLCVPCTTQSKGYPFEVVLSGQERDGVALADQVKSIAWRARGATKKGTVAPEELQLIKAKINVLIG
Sa RN4220 lethal – S. aureus RN4220 growth inhibition; OD600, 16 h; AID 1259311; inhibition, % (test concentration not listed); hit rate 0.33% among 330,000; in the data active = inhibition above about 85%;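 note: plate controls were untreated cells for no effect and reference antibiotic for full effect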
CCHF vOTU inh-1 – CCHFV vOTU protease inhibition; Pep-AMC fluorescence; inhibition, % at 11.5 µM; hit rate 0.55% among 370,000; AID 651958; note: 0% = vehicle wells with enzyme and 100% = no enzyme wells
Mtb betalactam – beta-lactam sensitization of Mtb H37Rv | M. tuberculosis H37Rv growth with meropenem, percent inhibition | inhibition, % at 25 µM | hit rate 0.27% among 330,000 | AID 434955; call rule not given here;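 note: growth measured after seven days incubation then overnight dye step; 0% = bacteria only wells and 100% = bacteria with antibiotic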
ugtP null kill – growth inhibition of S. aureus ugtP deletion strain | S. aureus RN4220 ugtP deletion, OD600 growth, 16 h | growth inhibition, % (concentration not given with the values) | hit rate 0.54% among 330,000 | AID 1259309; in the data active = growth inhibition above about 68%;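 note: plate controls were untreated wells for no effect and antibiotic for full effect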
CCHF vOTU inh-2 – confirmation of CCHF virus vOTU protease inhibitors; Recombinant CCHFV vOTU, Pep-AMC fluorescence; inhibition, % at 11.5 µM; AID 686976; hit rate 17% among 1,900; shares compounds with CCHF vOTU inh-1
Active calls of the source: *; ? = inconclusive; . = not tested or not shown. Cut-off read from the data, not from the text of the source, unless noted: active = inhibition above about 30%; inactive = the rest.

SMILES	SARS 3CLpro inh	MazEF act	Sa RN4220 lethal	CCHF vOTU inh-1	Mtb betalactam	ugtP null kill	CCHF vOTU inh-2
CC(CC(=O)OCC(=O)NCc1ccc(Cl)cc1)c1ccccc1 (configuration not stated)	.	0	-6	33*	-8	-4	-10
COC(=O)[C@]12C[C@H](CC(=O)NCc3cccc(C(F)(F)F)c3)C(=O)N(Cc3ccco3)C1=C[C@H](C(C)C)O[C@@H]2C1CC1	.	.	.	31*	.	.	0
COc1cc(/C=C2/C(=O)N(c3ccc(C)c(C)c3)N=C2C)cc([N+](=O)[O-])c1O	-13	-13	0	-2	8	-3	.
CCc1ccc(C=NNC(=O)c2cc(C3CC3)nc3ccccc23)s1	.	.	1	.	.	-4	.
CC(=O)N(C)C1=C(O)c2ccccc2C(=O)C1=O	4	5	7	10	?	13	.
CCN(CC)C(=O)C(=O)NN=Cc1ccc(C(=O)O)cc1	.	.	6	.	.	8	.
COc1ccc(-c2cc(C(=O)NN=Cc3cccnc3)c3ccccc3n2)c(OC)c1	.	.	1	.	.	7	.
CCCCCCCCN1C(=O)[C@@H](CC(=O)N2CCN(C(=O)OCC)CC2)C[C@@]2(C(=O)OC)C1=C[C@H](C(C)C)O[C@@H]2C1CC1	.	.	.	33*	.	.	17
COc1cc(/C=N/Nc2ccc(C(=O)O)cc2)cc(OC)c1OC	2	0	.	0	1	.	.
O=C(Nc1cc(Sc2nc3ccccc3s2)cc([N+](=O)[O-])c1)c1ccccc1	2	11	-7	3	16	-29	.
COc1ccc2cc(/C=C/C(=O)c3ccco3)c(Cl)nc2c1	-2	.	4	.	-5	-2	.
COc1cc(/C=C2/C(=O)N(c3ccc(Br)cc3)N=C2C)cc(OC)c1OC	-1	1	5	.	.	8	.
COc1ccc(NC(=S)Nc2ccc3nc(C)c(C)nc3c2)cc1	-9	4	2	-3	-2	2	.
CN(C(=O)COC(=O)COc1ccc2ccccc2c1)c1c(N)n(Cc2ccccc2)c(=O)[nH]c1=O	.	-1	-1	30*	3	3	-41
Cc1ccc(S(=O)(=O)/N=C2/NC(=O)/C(=C/c3ccc(Br)o3)S2)cc1	4	-4	41	36*	-8	17	11
COc1ccccc1C(=O)Nc1ccc(NC(=O)C2CCCCC2)nc1	1	4	-2	39*	1	15	-21
c1coc(-c2nnc(-c3ccco3)nn2)c1	-2	-21	1	45*	1	-1	53*
CCOC(=O)C1(Cc2cccc(Cl)c2)CCCN(C(=O)c2ccc(COC)s2)C1 (configuration not stated)	0	2	.	31*	-2	.	-4
O=C(O)c1cc(Cl)ccc1-c1ccc(/C=C/c2cc(C(F)(F)F)[nH]c(=O)n2)o1	-10	-320	.	-2	-6	.	.
CS(=O)(=O)c1ccc(N2CCN(S(=O)(=O)c3cccs3)CC2)c([N+](=O)[O-])c1	.	-3	4	35*	3	1	-18
CCCCn1c(NC(=O)c2ccc(Br)o2)c(S(=O)(=O)c2ccccc2)c2nc3ccccc3nc21	0	-3	16	60*	-7	10	-29
O=C1OCCN1/N=C/c1ccc([N+](=O)[O-])o1	-2	-5	.	35*	37	.	0
COc1c(F)cccc1C1=CC(=O)CC(c2ccc3c(c2)OCO3)C1 (configuration not stated)	.	.	2	.	.	6	.
COc1ccc(S(=O)(=O)N(CC(=O)NN=Cc2ccccc2C(=O)O)c2ccccc2OC)cc1	.	.	5	.	.	4	.
COCCn1c(SCC(=O)Nc2ccccc2C(F)(F)F)nc2ccccc2c1=O	6	8	6	0	5	4	.
SMILES	SARS 3CLpro inh	MazEF act	Sa RN4220 lethal	CCHF vOTU inh-1	Mtb betalactam	ugtP null kill	CCHF vOTU inh-2
O=S(=O)(c1ccc2ccccc2c1)N1CCOCC1	2	3	-1	2	-11	8	.
O=S(=O)(Nc1nc(-c2ccccc2)cs1)c1cccc(C(F)(F)F)c1	3	2	-14	32*	4	57	12
Nc1ccc(Br)c2cccnc12	0	-24	-12	101*	94	-1	1
CC(=O)Nc1ccc(/C=N/NC(=S)NC(C)C)cc1	-1	2	.	36*	-7	.	3
COC(=O)c1ccccc1NC(=O)COC(=O)C1CCCCC1	1	-7	11	32*	0	7	-8
C=CC[C@@H](CC(=O)N(CCO)Cc1ccccc1)C(=O)N[C@@H](COC(=O)[C@@H](CC=C)CC(=O)OC(C)(C)C)Cc1c[nH]c2ccccc12	.	-4	.	40*	-5	.	12
CC1CCC(=O)N(CC(C)CSc2ccc(Br)cc2)CC1 (configuration not stated)	.	.	8	.	.	16	.
O=C(C=Cc1ccco1)Nc1ccccc1N1CCCCC1	.	.	3	.	.	0	.
O=C(C=Cc1cn(-c2ccccc2)nc1-c1ccc2c(c1)OCCO2)NCCO	.	.	5	.	.	-1	.
CCOC(=O)C=c1sc(=Cc2ccc3cc(OC)ccc3c2)c(=O)n1CC(=O)NCc1ccc2c(c1)OCO2	.	.	2	.	.	1	.
CC(=O)Nc1ccc(NC(=O)c2ccc(S(=O)(=O)N3CCCCCC3)cc2)cc1	.	-7	.	43*	.	.	0
CCOP(=O)(OCC)C(Nc1cccc(C(F)(F)F)c1)c1ccc(C)cc1 (configuration not stated)	3	8	6	30*	5	-9	11
CCOC(=O)NN=Cc1ccc(Oc2ccccc2)cc1	.	.	-3	.	.	-8	.
CCOC(=O)Nc1ccc(NCc2ccc(F)cc2)nc1N	.	26	4	67*	2	1	-5
O=C(O)CC/C(=C\c1ccc(N2CCCC2)c([N+](=O)[O-])c1)c1nc2ccccc2s1	1	3	24	33*	1	25	10
O=C(C=Cc1ccccc1)NCCSc1ccc(Cl)cc1	.	.	1	.	.	5	.
O=C1C=C(O)c2cccc(O)c2C1=O	.	-2	.	94*	-6	.	16
CC(=O)c1ccc(OC(=O)C2c3ccccc3Oc3ccccc32)cc1	3	-3	1	4	76	7	.
O=[N+]([O-])c1cc([N+](=O)[O-])c2c(=Nc3ccccc3)n(-c3ccccc3)n(O)c2c1	4	14	41	31*	100	47	1
CN(C)CCCN(CCCNC(=O)C=NO)Cc1ccccc1	.	.	4	.	.	-1	.
COc1ccc(NC(=O)COc2ccc(C=Nn3c(C)nnc3C)cc2OC)cc1	.	.	0	.	.	-6	.
CC(C)CC(=O)NC(C(=O)NC(C(=O)NC(CC(C)C)C(O)CC(=O)NC(C)C(=O)NC(CC(C)C)C(O)CC(=O)O)C(C)C)C(C)C (configuration not stated)	.	.	5	.	.	-5	.
CCC(C)(C)NC(=O)C(c1ccc(OC)cc1)N(CCOC)C(=O)CCC(=O)Nc1nccs1 (configuration not stated)	1	0	6	-5	3	14	.
O=C(COC(=O)c1ccc([N+](=O)[O-])s1)c1ccc[nH]1	.	5	.	58*	100	.	49*
CCCCCCCCCCCCCCCC[n+]1cccc2ccccc21	7	-2	99*	44*	17	97*	70*
CC1CN(C(C)CO)C(=O)c2cc(NC(=O)Nc3ccc4c(c3)OCO4)ccc2OC1CN(C)S(C)(=O)=O (configuration not stated)	.	.	1	.	.	-4	.
